From PubChem BioAssay
The list is not random: actives were taken first. Their share in the collection is about 6.2%.
KB-V1 cytotox = KB-V1 MDR subline cytotoxicity; Potency, µM (highest dose often 46.1 µM), hits mostly cytotoxic; actives 3.4% (n = 400,000); KB-V1 MDR cells viability, CellTiter-Glo, 72 h; also: % is scaled to controls: 0 for no effect and ±100 for the full control effect; nearly all actives have a fitted effect of over 60% in size
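Cytotoxicity via CellTiter-Glo luminescence after 72 h compound exposure at 37 degrees C. Cells: drug-selected KB-V1 line, DMEM phenol-red free plus 10% FBS. Compounds tested at multiple concentrations; normalized data fitted to concentration-effect curves.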
HT1080 IDH1KD tx = toxicity to HT-1080 IDH1 knockdown cells (counter line). AID 686971. Potency, µM (titrated, usually from 46.1 µM), inactives show top-dose activity, negative = toxicity, most hits filed as cytotoxic. actives 2% (n = 360,000). HT-1080 IDH1 knockdown viability, ATP luminescence, 48 h;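 also: 0% = DMSO wells and -100% = cell-free medium wells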
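Assay cells: HT-1080 with IDH1 knockdown, 750 per well, RPMI/5% FBS. Exposure: 48 h at 37 °C following 2 h pre-incubation. Read: CellTiter-Glo luminescence; fitted concentration-response, curve class assigned.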
KB-3-1 cytotox = kills parental KB-3-1 adenocarcinoma cells. KB-3-1 viability, CellTiter-Glo ATP luminescence, 72 h. Potency, µM (titrated, usually from 46.1 µM), usual class: cytotoxic. actives 1.4% (n = 400,000); also: % is scaled to controls: 0 for no effect and ±100 for the full control effect; nearly all actives have a fitted effect of over 60% in size
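72 h, 37 °C compound treatment of KB-3-1 parental cells; CellTiter-Glo added, 10 min, luminescence read. Data corrected against DMSO-only plates and normalized before curve fitting.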
ATXN viability = cell viability loss in ATXN counter-screen. S2 cells (HEK-293 line with an ATXN2-luciferase reporter) viability, CellTiter-Fluor protease fluorescence, 24 h. Potency, µM (series often up to 56.7 µM), usual class: cytotoxic. actives 0.49% (n = 400,000). AID 651635; also: nearly all actives have a fitted effect of over 40% in size
ATXN2 expr inh = reduces ATXN2 reporter expression in HEK-293 cells | HEK-293 ATXN2-luciferase reporter, luminescence, 24 h | Potency, µM (highest dose often 57 µM), for the others: at the highest dose activity change, negative = inhibition, most hits filed as inhibitors | actives 0.72% (n = 360,000); also: % is scaled to controls: 0 for no effect and ±100 for the full control effect; nearly all actives have a fitted effect of over 55% in size
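qHTS (up to 57 uM final) was run with 24 h compound exposure of reporter cells at 37 °C. Each well was multiplexed: SteadyGlo luminescence measured ATXN2-luciferase expression after a fluorogenic Gly-Phe-AFC viability readout (25 uM final).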
HT1080-NT tox = kills 2HG-producing HT-1080-NT fibrosarcoma cells; HT-1080-NT fibrosarcoma viability, CellTiter-Glo ATP luminescence, 48 h; Potency, µM (top dose mostly 46.1 µM), inactives show at the top dose activity, negative = less viability, actives largely listed as cytotoxic; actives 1.6% (n = 360,000);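 also: NT is the 2HG producing partner of a matched IDH1 knockdown line; 0% = DMSO-treated cells and -100% = media-only wells without cells; nearly all actives have a fitted effect of over 55% in size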
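750 cells/well, RPMI + 5% FBS; 2 h settle, compound pin-transfer, 48 h at 37 degrees C. CellTiter-Glo 10 min RT, luminescence. Normalized to DMSO and media-only wells.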
* marks the source's active call; other numbers are inactive results; i = inactive; ? = inconclusive; nt = no result shown; ! = a repeat was not active; [ ] = remark or other dose. Calls follow the shape of the dose curve; as a rule, active = well fitted curve in the direction sought with a large enough effect; inconclusive = small, poorly fitted or top-dose-only effect, or another doubt; inactive = no such curve, though single readings can be large; an effect the other way counts as inactive or inconclusive. Potency is read from the fitted curve at half-maximal effect.

SMILES | KB-V1 cytotox | HT1080 IDH1KD tx | KB-3-1 cytotox | ATXN viability | ATXN2 expr inh | HT1080-NT tox
CCc1ccc2ncc(S(=O)(=O)c3ccc(C)c(C)c3)c(N3CCCC3)c2c1 | ? | ? | 18µM* | i | -4% | ?
Cc1ccc(-c2nc3n(n2)Cc2ccccc2-3)cc1 | ? | ? | i | i | -33% | ?
O=C(COc1cccc2ccccc12)N1c2ccccc2CCc2ccccc21 | 16µM* | ? | ? | i | -27% | -26%
OC(CN1CCN(c2ccccc2)CC1)Cn1c2ccccc2c2ccccc21 (configuration not stated) | i | 0% | ? | i | -13% | 6%
Cc1nn(C)c(Cl)c1CN1CCC(CO)(CCOc2ccccc2)CC1 | ? | -1% | i | i | -36% | -7%
Cc1cnc(C)c(N(C)NC(=S)Nc2ccccc2)n1 | i | -5% | i | i | 3% | 0%
c1cncc(OC2CCN(Cc3ccc4c(c3)CN(Cc3ccc5c(c3)OCCO5)CCO4)CC2)c1 | nt | nt | nt | i | nt | nt
Cc1ccc(CNc2ccc3nnc(-c4ccccc4)n3n2)cc1 | i | 11% | i | i | 6% | 18%
CCSc1nnc(NC(=O)CSc2nccn2-c2cccc(C)c2C)s1 | 21µM* | -3% | i | i | 10% | -1%
CC(=O)/C=C/c1ccc2c(c1)S(=O)(=O)N(C1CCCC1)[C@H]2CC(C)=O | 18µM* | nt | ? | nt | nt | nt
C/C(=N\NC(=S)NC(C)C)c1ccccc1 | i | -1% | i | i | -11% | 4%
COc1ccc2oc(-c3ccccc3[N+](=O)[O-])cc(=O)c2c1 | 5.8µM* | 6.5µM* | ? | i | -3% | 8.2µM*
Cc1cc(C(=O)N/N=C/c2ccc([N+](=O)[O-])s2)n[nH]1 | i | -19% | ? | ? | 14µM* | -7%
COc1cc(=O)n2c(c1C(=O)N(C)Cc1ccsc1)CCN(Cc1c(C)nc3sccn13)CC2 | nt | nt | nt | i | nt | nt
CCCNC(=O)C1(C)CCCN(C(=O)c2cc(F)cc(F)c2)C1 (configuration not stated) | i | 9% | i | i | 0% | 2%
O=C(NCCCN1CCOCC1)c1ccc(CSc2ccc(Cl)cc2)cc1 | ? | ? | ? | ? | ? | 18µM*
CCCOc1ccc(C(=O)NNC(=S)NC(=O)c2ccccc2)cc1 | i | ? | i | i | nt | ?
O=C(Nc1ccc(Cc2ccncc2)cc1)C1CCC(N2C(=O)C3CC=CCC3C2=O)CC1 (configuration not stated) | 15µM* | -21% | i | i | -5% | -25%
CC(C)Oc1cccc(C(=O)C2CCCN(Cc3cccn3-c3ccccn3)C2)c1 (configuration not stated) | ? | 21µM* | ? | ? | -20%[11.3 µM] | 23µM*
COc1ccc(-c2cc(C(F)(F)F)nc(SCCC(=O)Nc3ccc(O)cc3)n2)cc1 | ? | nt | i | ? | -17% | nt
Cc1ccc(NC(=O)/C=C/c2ccc(S(=O)(=O)N3CCOCC3)cc2)cc1S(=O)(=O)N(C)C | i | 26µM* | ? | ? | 28µM* | ?
Cc1ccc2[nH]c(=O)c(CN(Cc3ccccc3)Cc3nnnn3C3CCCC3)cc2c1 | 23µM* | -4% | i | i | -35% | 5%
Fc1cccc(Cc2c(C3CCCCC3)nc3c4ccccc4ccn23)c1 | ? | -1% | i | i | 6% | 0%
O=C1CN(C(=O)COc2ccc(Cl)c(Cl)c2)c2ccccc2N1 | i | -4% | i | i | -1% | 1%
CC1=CCC2C(=O)N(c3cccc(C(=O)Nc4ccccc4Cl)c3)C(=O)C2C1 (configuration not stated) | nt | -6% | nt | i | 6% | 1%
SMILES | KB-V1 cytotox | HT1080 IDH1KD tx | KB-3-1 cytotox | ATXN viability | ATXN2 expr inh | HT1080-NT tox
Cc1ccc(C)c(N2N=C(C(=O)OCc3nnc(-c4ccccc4Br)o3)CCC2=O)c1 | i | -2% | i | i | nt | -1%
O=C(O/N=C\c1ccc(N2CCCCC2)c([N+](=O)[O-])c1)c1ccc(Cl)cc1Cl | ? | 14% | i | ? | 8% | 0%
CCN(CC(=O)Nc1ccccc1OC)C(=O)c1ccc2[nH]c3c(c2c1)CC(C)CC3 (configuration not stated) | i | ? | ? | i | -35% | ?
Cc1cc(NC(=O)CC2CCCC2)n(-c2nc3ccccc3[nH]2)n1 | 18µM* | 18µM* | ? | ? | -30% | ?
O=[N+]([O-])c1ccc(N2CCC(=NOCc3ccc(Cl)cc3)CC2)cc1 | 15µM* | -30% | i | ? | -19% | ?
CCOC(=O)[C@]12Cc3c(cc(OC)c(OC)c3OC)[C@H]1N(Cc1ccccc1)C(=O)c1cc(OC)ccc12 | ? | ? | 4.6µM* | 11µM* | 20µM* | 18µM*
CN1CCN(CCC(=O)N2c3ccccc3Sc3ccc(Cl)cc32)CC1 | i | -25% | i | nt | nt | -10%
CCCCCCCCNC(C)C(O)c1ccc(SC(C)C)cc1 (configuration not stated) | 16µM* | ? | i | ? | 25µM*! | 23µM*
CCN(Cc1ccncc1)Cc1ccc2c(c1)CN(C(=O)c1ccc(C#CC(C)(C)O)o1)CCO2 | nt | nt | nt | i | nt | nt
O=C(NCc1ccccc1)c1cccc(NC(=O)c2ccccc2)c1 | i | ? | 23µM* | ? | ? | ?
C=CCN(CC=C)S(=O)(=O)c1ccc(NC(=S)NC(=O)c2ccc(-c3ccccc3)cc2)cc1 | ? | -11% | ? | i | -9% | 0%
CC1CCCN(CC(=O)Nc2ccc(S(=O)(=O)N3CCCCC3)cc2)C1 (configuration not stated) | i | 8% | i | i | -1% | 8%
O=C(NC1CCCCC1)N1CCC(c2nc(-c3ccc(S(=O)(=O)N4CCCC4)cc3)no2)CC1 | 2.6µM* | -1% | 8.2µM* | i | ? | -1%
CCOC(=O)c1c(NC(=O)COc2ccc(Br)cc2)sc2c1CCCC2 | i | nt | i | i | -3% | nt
COc1ccc(NC2=C(Cl)C(=O)N(CCc3ccccc3)C2=O)c(OC)c1 | 13µM* | -2% | i | i | 42% | 0%
COc1cccc(NC(=O)C2C3C=CC4(O3)C2C(=O)N(CCCN2CCCC(C)C2)C4C(=O)NC2CCCCC2C)c1 (configuration not stated) | i | -18% | i | i | -10% | -19%
O=C(CCc1nc(-c2ccccc2F)no1)NC1CCCCCC1 | 16µM* | 5%[9.24 µM] | ? | i | -3% | 1%
CCCCOC(=O)C1=C(C)Nc2ncnn2C1c1ccc(OCC)c(OC)c1 (configuration not stated) | 4.6µM* | 7% | i | i | 5% | 7%
COc1cc(NC(=O)CCc2c(C)nc3c4c(C)cc(C)nc4nn3c2C)cc(OC)c1 | i | nt | i | i | 0% | nt
